# Measurements taken from the supplement of paper PMC12645437, “Orthogonal IMiD-Degron Pairs Induce Selective Protein Degradation in Cells” (ACS Chemical Biology, 2025).
# The full ranking holds about 8,300 sequences; the median of “log2 fold change of degron read counts, EGFP-low vs EGFP+ sorted cells (limma voom), compound-induced degradation” is about -1.1, and the highest 2% start at about 3.2. Shown is part of a subset that was picked to be rich in the highest values.
# T1: CRBN, Q96SW2
# T1 chain: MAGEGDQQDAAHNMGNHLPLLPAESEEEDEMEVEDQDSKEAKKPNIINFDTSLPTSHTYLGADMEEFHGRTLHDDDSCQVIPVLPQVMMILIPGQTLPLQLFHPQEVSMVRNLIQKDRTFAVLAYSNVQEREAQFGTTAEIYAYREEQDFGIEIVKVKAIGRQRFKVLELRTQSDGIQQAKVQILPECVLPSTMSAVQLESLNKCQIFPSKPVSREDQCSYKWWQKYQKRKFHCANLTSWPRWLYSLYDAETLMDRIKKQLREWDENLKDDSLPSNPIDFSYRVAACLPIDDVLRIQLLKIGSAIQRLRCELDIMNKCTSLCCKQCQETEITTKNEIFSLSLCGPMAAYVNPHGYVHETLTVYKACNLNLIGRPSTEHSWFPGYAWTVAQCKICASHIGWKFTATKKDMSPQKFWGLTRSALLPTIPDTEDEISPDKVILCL
# Target: T1, CRBN, Q96SW2
# Assay: log2 fold change of degron read counts, EGFP-low vs EGFP+ sorted cells (limma voom), compound-induced degradation; higher = more compound-induced degradation of the degron-EGFP fusion; degrons are variants of IKZF1/3 zinc finger 2; compound dose not given here
# Conditions: Jurkat, 18 h
# [1] = compound: compound 19 (5-tert-butyl-thalidomide)
# [2] = compound: compound 22 (5-morpholino-thalidomide)
# [3] = compound: compound 33 (diphenyl IMiD analogue)
# 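Note: pooled lentiviral library of zinc finger degron-EGFP fusions in mCherry-positive Jurkat cells, FACS-sorted after compound exposure, with degron abundance counted by next-generation sequencing.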
Sequence,log2 fold change of degron read counts [1],log2 fold change of degron read counts [2],log2 fold change of degron read counts [3],log2 fold change of degron read counts (compound: thalidomide)
"FQCPICGRGFTQKGNLLRHIKL [46F_47Q_49P_50I_52G_53R_54G_55F_67L_, Q9UKT9]",-0.816,-0.908,-0.112,1.8
"FQCEICGAVFTQKGNLLRHIKL [46F_47Q_49E_50I_52G_53A_54V_55F_67L_, Q9UKT9]",0.132,2.71,2.34,3.22
"FGCDQCGAWFTQKGNLLRHIKL [46F_47G_49D_50Q_52G_53A_54W_55F_67L_, Q9UKT9]",-2.44,-2.82,-1.38,-2.3
"FMCEICGHQFTQKGNLLRHIKL [46F_47M_49E_50I_52G_53H_54Q_55F_67L_, Q9UKT9]",-3.75,-3.29,-1.95,-1.87
"FCCNQCGRVFTQKGNLLRHIKL [46F_47C_49N_50Q_52G_53R_54V_55F_67L_, Q9UKT9]",-2.29,-2.57,-2.1,-2.12
"FLCNQCGRCFTQKGNLLRHIKL [46F_47L_49N_50Q_52G_53R_54C_55F_67L_, Q9UKT9]",-1.41,-1.61,-3.08,-2.11
"FVCPQCGAIFTQKGNLLRHIKL [46F_47V_49P_50Q_52G_53A_54I_55F_67L_, Q9UKT9]",-2.01,-1.63,-0.464,-0.946
"FWCDICGASFTQKGNLLRHIKL [46F_47W_49D_50I_52G_53A_54S_55F_67L_, Q9UKT9]",3.28,3.69,1.52,-0.347
"FCCDICGASFTQKGNLLRHIKL [46F_47C_49D_50I_52G_53A_54S_55F_67L_, Q9UKT9]",2.32,1.84,0.871,0.402
"FNCPICGASFTQKGNLLRHIKL [46F_47N_49P_50I_52G_53A_54S_55F_67L_, Q9UKT9]",2.84,1.58,1.33,0.876
"FKCPICGASFTQKGNLLRHIKL [46F_47K_49P_50I_52G_53A_54S_55F_67L_, Q9UKT9]",1.49,-0.57,-1.45,0.422
"FQCDICGASFTQKGNLLRHIKL [46F_47Q_49D_50I_52G_53A_54S_55F_67L_, Q9UKT9]",1.07,1.92,1.15,2.99
"FECDICGASFTQKGNLLRHIKL [46F_47E_49D_50I_52G_53A_54S_55F_67L_, Q9UKT9]",0.774,-2.24,-0.436,-0.0103
"FWCPICGASFTQKGNLLRHIKL [46F_47W_49P_50I_52G_53A_54S_55F_67L_, Q9UKT9]",3.29,3.64,2.28,1.35
"FLCPICGASFTQKGNLLRHIKL [46F_47L_49P_50I_52G_53A_54S_55F_67L_, Q9UKT9]",1.51,0.569,1.64,1.57
"FYCPICGASFTQKGNLLRHIKL [46F_47Y_49P_50I_52G_53A_54S_55F_67L_, Q9UKT9]",3.25,3.43,2.54,1.24
"FQCPICGASFTQKGNLLRHIKL [46F_47Q_49P_50I_52G_53A_54S_55F_67L_, Q9UKT9]",2.55,2.88,2.76,3.79
"FDCPICGASFTQKGNLLRHIKL [46F_47D_49P_50I_52G_53A_54S_55F_67L_, Q9UKT9]",3.04,1.06,1.22,1.9
